Assays:
Test in all cases: log2 ratio of Biotin-Ahx-Ub-VS probe labelling (fragment/DMSO); higher = less target engagement (more negative = stronger competition), active = hit call of the paper (q ≤ 0.05, log2 ratio ≤ -1)
Conditions in all cases: compound concentration: 200 uM; treatment time: 3 h
USP19 = molecular target: T1, USP19 (UniProt O94966)
T1 sequence (whole entry): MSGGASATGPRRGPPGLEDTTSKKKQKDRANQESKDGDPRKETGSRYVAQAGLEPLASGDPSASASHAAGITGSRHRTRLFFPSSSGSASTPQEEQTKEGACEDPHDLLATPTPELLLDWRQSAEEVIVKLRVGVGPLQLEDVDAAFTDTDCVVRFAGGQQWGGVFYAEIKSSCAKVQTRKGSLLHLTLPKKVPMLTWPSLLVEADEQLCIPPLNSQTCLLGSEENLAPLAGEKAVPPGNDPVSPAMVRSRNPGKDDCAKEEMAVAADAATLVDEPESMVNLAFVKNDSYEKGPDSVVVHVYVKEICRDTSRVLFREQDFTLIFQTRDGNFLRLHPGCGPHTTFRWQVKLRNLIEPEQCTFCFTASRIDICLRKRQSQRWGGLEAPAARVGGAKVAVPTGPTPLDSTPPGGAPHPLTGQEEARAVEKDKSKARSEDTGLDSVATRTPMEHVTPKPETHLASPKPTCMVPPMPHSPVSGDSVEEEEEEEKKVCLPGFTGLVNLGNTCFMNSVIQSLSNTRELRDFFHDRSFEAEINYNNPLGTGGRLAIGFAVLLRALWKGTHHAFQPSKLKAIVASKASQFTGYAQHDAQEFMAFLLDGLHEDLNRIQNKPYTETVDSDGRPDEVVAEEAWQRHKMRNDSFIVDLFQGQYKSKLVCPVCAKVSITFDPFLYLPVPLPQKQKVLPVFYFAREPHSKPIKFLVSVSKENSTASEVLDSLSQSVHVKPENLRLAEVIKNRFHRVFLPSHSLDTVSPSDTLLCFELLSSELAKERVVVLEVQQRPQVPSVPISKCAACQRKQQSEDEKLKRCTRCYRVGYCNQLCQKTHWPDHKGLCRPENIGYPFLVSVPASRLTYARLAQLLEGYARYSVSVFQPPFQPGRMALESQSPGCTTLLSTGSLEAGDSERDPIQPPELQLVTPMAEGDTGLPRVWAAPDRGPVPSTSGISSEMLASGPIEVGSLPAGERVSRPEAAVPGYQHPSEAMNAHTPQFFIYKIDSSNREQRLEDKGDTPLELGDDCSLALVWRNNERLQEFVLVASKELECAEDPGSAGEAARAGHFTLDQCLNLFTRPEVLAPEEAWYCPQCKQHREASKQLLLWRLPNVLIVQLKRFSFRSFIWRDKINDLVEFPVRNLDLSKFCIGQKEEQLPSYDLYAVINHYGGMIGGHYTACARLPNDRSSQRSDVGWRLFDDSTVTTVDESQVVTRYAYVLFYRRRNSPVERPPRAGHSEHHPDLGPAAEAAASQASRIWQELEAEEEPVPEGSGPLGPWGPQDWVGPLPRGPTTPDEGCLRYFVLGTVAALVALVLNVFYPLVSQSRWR
Summary of the method: (§1)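 Labelling with Biotin-Ahx-Ub-VS (0.5 µM final, 1 h) followed a 3 h triplicate treatment of HEK293T lysate (495 µg per sample, Tris/CHAPS/IGEPAL buffer with protease inhibitors) with fragment at 200 µM or vehicle. Labelled DUBs were NeutrAvidin-enriched, digested with LysC and trypsin, and run by diaPASEF LC-MS/MS. The values, average log2 fragment/vehicle ratios by unpaired t-test, come from global-median-normalised Spectronaut label-free quantities. Proteins with ≥2 unique peptides were used.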

USP22 = molecular target: T2, USP22 (UniProt Q9UPT9)
T2 sequence (whole entry): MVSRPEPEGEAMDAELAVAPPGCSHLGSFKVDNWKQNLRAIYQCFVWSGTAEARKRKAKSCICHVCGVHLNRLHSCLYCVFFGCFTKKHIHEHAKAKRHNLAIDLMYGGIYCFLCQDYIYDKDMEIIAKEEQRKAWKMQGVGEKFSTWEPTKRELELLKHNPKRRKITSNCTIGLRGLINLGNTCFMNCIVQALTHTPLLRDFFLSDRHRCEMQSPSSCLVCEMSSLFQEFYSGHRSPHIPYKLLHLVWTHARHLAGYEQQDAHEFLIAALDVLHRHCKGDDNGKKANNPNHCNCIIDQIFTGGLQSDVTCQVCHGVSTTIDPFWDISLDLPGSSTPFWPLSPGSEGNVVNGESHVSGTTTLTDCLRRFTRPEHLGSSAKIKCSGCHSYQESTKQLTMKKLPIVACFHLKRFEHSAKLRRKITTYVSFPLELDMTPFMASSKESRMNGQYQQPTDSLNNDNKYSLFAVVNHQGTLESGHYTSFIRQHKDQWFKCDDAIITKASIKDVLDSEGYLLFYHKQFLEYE
Summary of the method: as §1

USP24 = USP24 (UniProt Q9UPU5)
Chain of USP24 (Q9UPU5 whole entry): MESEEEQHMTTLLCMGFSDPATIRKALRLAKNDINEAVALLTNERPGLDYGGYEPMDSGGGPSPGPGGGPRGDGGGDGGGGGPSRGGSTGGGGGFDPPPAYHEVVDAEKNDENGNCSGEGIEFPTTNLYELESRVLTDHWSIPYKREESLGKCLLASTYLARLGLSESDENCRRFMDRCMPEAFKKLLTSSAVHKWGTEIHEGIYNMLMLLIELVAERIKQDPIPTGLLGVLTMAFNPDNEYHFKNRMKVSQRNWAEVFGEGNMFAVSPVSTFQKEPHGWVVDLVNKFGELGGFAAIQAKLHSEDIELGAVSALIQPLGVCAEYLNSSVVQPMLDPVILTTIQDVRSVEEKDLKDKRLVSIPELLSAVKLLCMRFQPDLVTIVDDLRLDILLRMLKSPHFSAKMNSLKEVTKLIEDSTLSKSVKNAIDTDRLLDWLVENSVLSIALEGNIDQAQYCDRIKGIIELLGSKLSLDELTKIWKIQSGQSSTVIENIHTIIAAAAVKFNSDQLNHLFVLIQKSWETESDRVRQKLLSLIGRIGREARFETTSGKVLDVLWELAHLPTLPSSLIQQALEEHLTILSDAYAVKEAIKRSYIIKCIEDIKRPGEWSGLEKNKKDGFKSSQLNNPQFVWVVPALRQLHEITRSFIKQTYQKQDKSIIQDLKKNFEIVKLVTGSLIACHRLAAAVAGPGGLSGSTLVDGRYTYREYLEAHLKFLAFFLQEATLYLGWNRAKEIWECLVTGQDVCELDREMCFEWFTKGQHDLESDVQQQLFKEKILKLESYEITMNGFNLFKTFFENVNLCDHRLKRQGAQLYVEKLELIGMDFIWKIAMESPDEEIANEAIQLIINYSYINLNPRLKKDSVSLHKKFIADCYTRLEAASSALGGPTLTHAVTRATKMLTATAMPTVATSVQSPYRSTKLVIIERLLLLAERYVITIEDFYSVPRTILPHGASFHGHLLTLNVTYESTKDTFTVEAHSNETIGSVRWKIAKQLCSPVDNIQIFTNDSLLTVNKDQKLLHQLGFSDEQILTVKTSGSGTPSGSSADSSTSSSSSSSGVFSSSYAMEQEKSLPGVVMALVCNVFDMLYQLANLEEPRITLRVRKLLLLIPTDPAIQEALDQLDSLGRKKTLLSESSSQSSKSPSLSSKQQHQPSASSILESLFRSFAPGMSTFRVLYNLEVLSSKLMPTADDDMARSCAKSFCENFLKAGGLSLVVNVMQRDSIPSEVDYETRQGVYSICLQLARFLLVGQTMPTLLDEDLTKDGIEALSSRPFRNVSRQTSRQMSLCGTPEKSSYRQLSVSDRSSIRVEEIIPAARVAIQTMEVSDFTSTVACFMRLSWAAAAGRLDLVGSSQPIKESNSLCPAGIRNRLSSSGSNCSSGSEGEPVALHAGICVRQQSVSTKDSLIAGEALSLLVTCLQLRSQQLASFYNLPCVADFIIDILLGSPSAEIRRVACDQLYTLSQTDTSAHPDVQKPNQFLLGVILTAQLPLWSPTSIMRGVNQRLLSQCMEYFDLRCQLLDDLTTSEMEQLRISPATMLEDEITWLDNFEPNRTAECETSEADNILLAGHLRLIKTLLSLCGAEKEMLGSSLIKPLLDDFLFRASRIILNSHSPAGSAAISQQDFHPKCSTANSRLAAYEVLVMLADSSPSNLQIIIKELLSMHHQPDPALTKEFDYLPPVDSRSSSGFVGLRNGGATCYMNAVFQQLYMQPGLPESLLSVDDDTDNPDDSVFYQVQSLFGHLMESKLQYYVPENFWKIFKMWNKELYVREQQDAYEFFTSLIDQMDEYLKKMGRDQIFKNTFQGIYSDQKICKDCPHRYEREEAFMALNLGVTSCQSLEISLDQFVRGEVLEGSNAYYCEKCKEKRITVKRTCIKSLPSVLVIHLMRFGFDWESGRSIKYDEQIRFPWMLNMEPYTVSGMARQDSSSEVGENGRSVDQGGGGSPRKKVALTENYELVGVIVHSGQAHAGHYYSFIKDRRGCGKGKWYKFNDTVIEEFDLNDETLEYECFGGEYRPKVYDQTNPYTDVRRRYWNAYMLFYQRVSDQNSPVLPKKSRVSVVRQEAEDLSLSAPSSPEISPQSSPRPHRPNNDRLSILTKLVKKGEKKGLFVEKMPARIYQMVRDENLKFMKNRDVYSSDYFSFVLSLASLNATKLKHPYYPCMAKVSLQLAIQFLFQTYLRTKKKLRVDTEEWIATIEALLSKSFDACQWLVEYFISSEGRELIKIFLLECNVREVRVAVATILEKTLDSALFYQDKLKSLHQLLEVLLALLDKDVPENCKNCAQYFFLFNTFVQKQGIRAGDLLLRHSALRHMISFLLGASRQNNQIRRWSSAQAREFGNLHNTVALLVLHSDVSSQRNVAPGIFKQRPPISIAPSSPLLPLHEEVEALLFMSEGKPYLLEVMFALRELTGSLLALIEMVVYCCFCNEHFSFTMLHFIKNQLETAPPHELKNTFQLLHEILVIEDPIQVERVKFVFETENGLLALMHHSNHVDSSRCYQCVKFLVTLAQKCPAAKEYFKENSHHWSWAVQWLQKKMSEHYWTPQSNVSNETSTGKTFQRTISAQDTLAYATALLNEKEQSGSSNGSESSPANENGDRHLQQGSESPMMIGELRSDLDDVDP
Summary of the method: as §1

USP25 = molecular target: T3, USP25 (UniProt Q9UHP3)
T3 sequence (whole entry): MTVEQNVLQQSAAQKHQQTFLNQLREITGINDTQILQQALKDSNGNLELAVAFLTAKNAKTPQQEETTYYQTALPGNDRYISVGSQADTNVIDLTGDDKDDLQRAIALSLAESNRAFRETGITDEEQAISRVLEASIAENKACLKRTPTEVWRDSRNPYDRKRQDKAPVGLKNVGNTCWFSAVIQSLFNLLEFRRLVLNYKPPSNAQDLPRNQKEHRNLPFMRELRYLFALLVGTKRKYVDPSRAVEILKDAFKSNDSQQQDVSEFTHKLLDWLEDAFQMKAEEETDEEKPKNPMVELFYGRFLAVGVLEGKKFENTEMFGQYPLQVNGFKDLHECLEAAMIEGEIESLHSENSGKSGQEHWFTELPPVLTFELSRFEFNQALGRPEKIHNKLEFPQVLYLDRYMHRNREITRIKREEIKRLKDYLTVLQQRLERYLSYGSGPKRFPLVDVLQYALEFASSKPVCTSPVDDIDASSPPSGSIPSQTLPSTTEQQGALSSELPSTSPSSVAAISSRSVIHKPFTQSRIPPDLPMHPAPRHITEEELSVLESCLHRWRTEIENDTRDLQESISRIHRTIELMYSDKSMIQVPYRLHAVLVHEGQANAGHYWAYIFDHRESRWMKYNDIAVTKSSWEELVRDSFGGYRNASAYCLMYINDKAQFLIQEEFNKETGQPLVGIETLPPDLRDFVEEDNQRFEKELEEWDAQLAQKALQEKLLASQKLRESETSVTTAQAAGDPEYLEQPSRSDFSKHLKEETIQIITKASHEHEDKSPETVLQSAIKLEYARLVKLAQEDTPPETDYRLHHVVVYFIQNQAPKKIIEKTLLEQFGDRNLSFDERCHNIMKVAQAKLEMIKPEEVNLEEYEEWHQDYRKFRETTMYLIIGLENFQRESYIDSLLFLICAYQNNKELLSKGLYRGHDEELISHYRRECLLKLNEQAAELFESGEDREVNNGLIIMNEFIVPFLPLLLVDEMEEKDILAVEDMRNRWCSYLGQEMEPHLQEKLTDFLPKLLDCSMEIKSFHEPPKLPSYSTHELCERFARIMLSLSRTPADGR
Summary of the method: as §1

USP28 = molecular target: T4, USP28 (UniProt Q96RU2)
T4 sequence (whole entry): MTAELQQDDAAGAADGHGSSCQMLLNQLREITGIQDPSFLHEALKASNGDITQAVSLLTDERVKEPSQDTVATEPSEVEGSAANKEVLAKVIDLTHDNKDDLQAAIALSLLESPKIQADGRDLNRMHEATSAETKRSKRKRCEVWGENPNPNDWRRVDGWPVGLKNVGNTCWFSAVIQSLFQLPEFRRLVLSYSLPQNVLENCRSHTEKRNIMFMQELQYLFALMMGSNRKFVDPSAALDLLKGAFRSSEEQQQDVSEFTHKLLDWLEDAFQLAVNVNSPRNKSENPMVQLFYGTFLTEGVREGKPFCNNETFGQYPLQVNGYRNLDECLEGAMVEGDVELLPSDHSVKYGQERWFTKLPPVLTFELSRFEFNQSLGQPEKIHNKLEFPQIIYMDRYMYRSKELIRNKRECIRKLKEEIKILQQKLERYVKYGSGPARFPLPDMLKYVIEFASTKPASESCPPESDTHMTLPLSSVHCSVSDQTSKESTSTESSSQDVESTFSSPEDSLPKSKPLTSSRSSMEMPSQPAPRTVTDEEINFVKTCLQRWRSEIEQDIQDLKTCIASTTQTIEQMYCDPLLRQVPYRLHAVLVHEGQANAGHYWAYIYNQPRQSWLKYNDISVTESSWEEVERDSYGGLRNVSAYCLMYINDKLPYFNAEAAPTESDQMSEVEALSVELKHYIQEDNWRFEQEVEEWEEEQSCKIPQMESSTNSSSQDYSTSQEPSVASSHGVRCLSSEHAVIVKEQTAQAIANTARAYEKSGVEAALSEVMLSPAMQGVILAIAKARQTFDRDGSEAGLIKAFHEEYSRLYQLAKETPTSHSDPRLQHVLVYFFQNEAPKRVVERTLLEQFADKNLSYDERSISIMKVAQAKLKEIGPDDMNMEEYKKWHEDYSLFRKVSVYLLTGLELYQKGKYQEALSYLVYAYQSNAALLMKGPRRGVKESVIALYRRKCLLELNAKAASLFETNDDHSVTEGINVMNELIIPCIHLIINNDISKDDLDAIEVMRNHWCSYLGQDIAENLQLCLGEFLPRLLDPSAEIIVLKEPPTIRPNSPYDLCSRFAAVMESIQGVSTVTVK
Summary of the method: as §1

Measured: log2 ratio of Biotin-Ahx-Ub-VS probe labelling

Cc1ccccc1C1(CNC(=O)CCl)CCOCC1
inactive: USP19 -0.115 | USP22 -0.0958 | USP24 -0.178 | USP25 -0.264 | USP28 -0.284

From the supplement of paper PMC11732987, “Enantioselective OTUD7B fragment discovery through chemoproteomics screening and high-throughput optimisation” (Communications Chemistry, 2025)
